# In PubChem BioAssay (EPA / NIEHS):
# Records with an inconclusive call do not appear. Calls of active or inactive are those of the source. Rule for the calls: active = hit-call score of the fitted dose curve at least 0.9, where 1 is the maximum; inconclusive = response in the unintended direction; inactive = score below 0.9.
# Read-out: sulfotransferase (SULT2A), SULT2A1 (gene 6822)
# Assay: CLD_SULT2A_6hr: CellzDirect (CLD) Gene Expression Assay for sulfotransferase (SULT2A) at 6 hours (AID 2283669);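 note: hits raise transcript level above the DMSO vehicle baseline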
# Procedure: CLD_6hr is a cell-based, multiplexed-readout assay that uses hepatocyte, a human liver primary cell, with measurements taken at 6 hours after chemical dosing in a 96-well plate.CLD_SULT2A_6hr is one of 16 assay component(s) measured or calculated from the CLD_6hr assay. It is designed to make measurements of mRNA induction, a form of inducible reporter, as detected with chemiluminescence signals by Quantitative Nuclease Protection Assay (qNPA) technology.Data from the assay component CLD_SULT2A_6hr was analyzed at the endpoint, CLD_SULT2A_6hr, in the positive analysis fitting direction relative to DMSO as the negative control and baseline of activity. Using a type of inducible reporter, gain-of-signal activity can be used to understand changes in the reporter gene as they relate to the gene SULT2A1. Furthermore, this assay endpoint can be referred to as a primary readout. To generalize the intended target to other relatable targets, this assay endpoint is annotated to the transferase intended target family, where subfamily is sulfotransferase.
# Human hepatocyte cultures were treated daily for two consecutive days with fresh dosing solutions containing appropriate concentrations of the 320 ToxCast chemicals (chemical identities were blinded to CellzDirect and other ToxCast collaborators), vehicle control (0.2% DMSO), and positive control inducers as summarized in Table 1. Due to the large number of treatment groups and chemicals examined, the ToxCast chemicals were divided into two groups (spanning two independent cultures of hepatocytes from separate donor preparations (Hu778: ToxCast plates 1 and 2; Hu776: ToxCast plates 3 and 4). Each preparation of human hepatocyte cultures was treated with respective vehicle control, medium only control, set of six positive controls/reference chemicals for the five hepatic receptor pathways, and a subset of eight of the ToxCast chemicals (indoxacarb, pyrithiobac-sodium, norflurazon, cyhalofop-butyl, methomyl, thiram, acetochlor, and propiconazole). These replicate data, coupled with internal replicates designed within the blinded ToxCast chemical library, provided additional data to evaluate interindividual differences between hepatocyte preparations and their potential impact on chemical profiles.Cell morphology and integrity were evaluated using phase-contrast microscopy as an indicator of hepatocyte cell health (Tyson & Green, 1987). Cultures for each treatment group (i.e., media, vehicle [0.2% DMSO], positive control inducers [multiple concentrations], and the ToxCast chemicals [multiple concentrations]) were observed and cell morphology was assessed relative to vehicle control cultures at each harvest time point (0, 6, 24, or 48 h). […] Images were evaluated at the conclusion of the study to assess changes in cell integrity and account for the effects of chemical exposure on uncharacteristic changes in concentration-dependent gene expression profiles. The results from these determinations of apparent cytotoxicity were annotated (yes/no) alongside the corresponding qNPA data for reference.At the conclusion of each treatment period, hepatocyte cultures (96-well) were washed with 1 volume of HBSS, lysed by addition of 25 ul ArrayPlate lysis buffer (HTG, Tucson, AZ), and 70 ul/well of Denaturation Oil, denatured by incubation at 95C for 10 min, and frozen at approximately -70C until analysis by nuclease protection assay (qNPA) (Roberts et al., 2007). For qNPA analysis, cell lysates were thawed at 50C for approximately 30 min, qNPA probes were added, and samples were incubated at 95C for 10 min to begin the detection process by denaturing the target RNA, dissociating the duplexes and secondary structure hybridization. At the conclusion of the hybridization period, S1 nuclease reagent was added to each sample to digest all nonprotected nucleotides at 50C for 60-90 min. […]
SMILES,outcome,AC50
CC(C)N(C(=O)SCC(Cl)=C(Cl)Cl)C(C)C,inactive,
CN(C)NC(=O)CCC(=O)O,inactive,
C[Si](Cn1cncn1)(c1ccc(F)cc1)c1ccc(F)cc1,inactive,
CSC1=N[C@@](C)(c2ccccc2)C(=O)N1Nc1ccccc1,inactive,
CCCCN(CC)c1c([N+](=O)[O-])cc(C(F)(F)F)cc1[N+](=O)[O-],inactive,
CSc1nc(NC(C)C)nc(NC(C)C)n1,inactive,
CNc1cnn(-c2cccc(C(F)(F)F)c2)c(=O)c1Cl,inactive,
CCOP(=S)(OCC)OC(Cl)C(Cl)(Cl)Cl (stereo not given),inactive,
FC(F)C(F)(F)OCC(Cn1cncn1)c1ccc(Cl)cc1Cl (stereo not given),inactive,
O=C(O)c1cc(Oc2ccc(C(F)(F)F)cc2Cl)ccc1[N+](=O)[O-],,0.00442 µM (active)
CCCSP(=O)(OCC)SCCC,inactive,
CON=C(C(=O)OC)c1ccccc1CON=C(C)c1cccc(C(F)(F)F)c1,inactive,
CCCOCC(=Nc1ccc(Cl)cc1C(F)(F)F)n1ccnc1,inactive,
C=C(C)[C@H]1Cc2c(ccc3c2O[C@@H]2COc4cc(OC)c(OC)cc4[C@@H]2C3=O)O1,inactive,
CC(=NC#N)N(C)Cc1ccc(Cl)nc1,inactive,
CNC(=O)ON=C(C)SC,inactive,
CCOP(=S)(Oc1cnc(C(C)(C)C)nc1)OC(C)C (stereo not given),,10.8 µM (active)
CCOP(=S)(OCC)SCCSCC,inactive,
CC(C1CC1)C(O)(Cn1cncn1)c1ccc(Cl)cc1 (stereo not given),inactive,
CCC(=NOC/C=C/Cl)C1=C(O)CC(C2CCOCC2)CC1=O (stereo not given),inactive,

SMILES,outcome,AC50
CC(C)=CC1C(C(=O)OCN2C(=O)C3=C(CCCC3)C2=O)C1(C)C (stereo not given),inactive,
CN1COCN(Cc2cnc(Cl)s2)C1=N[N+](=O)[O-],inactive,
CCOP(=O)(OCC)Oc1cc(C)nc(C(C)C)n1,inactive,
CCOP(=S)(OCC)Oc1cc(C)nc(C(C)C)n1,inactive,
COc1cccc(C(=O)NN(C(=O)c2cc(C)cc(C)c2)C(C)(C)C)c1C,inactive,
CCC(CC)Nc1c([N+](=O)[O-])cc(C)c(C)c1[N+](=O)[O-],inactive,
CNC(=O)ON=C(SC)C(=O)N(C)C,inactive,
CC1=NNC(=O)N(/N=C/c2cccnc2)C1,inactive,
O=[N+]([O-])c1cc(C(F)(F)F)c(Cl)c([N+](=O)[O-])c1Nc1ncc(C(F)(F)F)cc1Cl,inactive,
Cc1nn(-c2cc(NS(C)(=O)=O)c(Cl)cc2Cl)c(=O)n1C(F)F,inactive,
COP(=O)(OC)SCn1c(=O)oc2cc(Cl)cnc21,inactive,
CCOC(=O)COc1cc(-c2nn(C)c(OC(F)F)c2Cl)c(F)cc1Cl,inactive,
CCOP(=S)(OCC)Oc1ccc2c(C)c(Cl)c(=O)oc2c1,inactive,
CNC(=O)Oc1cccc2c1OC(C)(C)O2,inactive,
Nc1nc(N)nc(NC2CC2)n1,inactive,
CCOP(=S)(OCC)Oc1ccc([N+](=O)[O-])cc1,inactive,
CCc1cccc(CC)c1N(COC)C(=O)CCl,inactive,
CC(COc1ccc(Oc2ccccc2)cc1)Oc1ccccn1 (stereo not given),inactive,
CCCCSP(=O)(SCCCC)SCCCC,inactive,
C#CC(C)(C)NC(=O)c1cc(Cl)cc(Cl)c1,inactive,
